Results as given in PubChem BioAssay AID1159580 (chemical genetic matrix, 2015).
Values joined by “and” are separate entries in the source; they are usually repeats but may differ in a detail not shown here. Equal entries are not always repeated. Among all 5,500 compounds or so, about 2,000 (36%) were called active. Inconclusive results (about 18%) are left out. Cut-off read from the data, not from the text of the source: active = normalized growth mostly below about 0.91 (no sharp cut-off); inconclusive = no clear call, values can overlap the other calls; inactive = mostly above about 0.92. The list shows a part of the results.

Experiment: chemical genetic growth profiling, strain panel (AID 1159580);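 note: tested at 20 µM; growth read once vehicle control cultures reached saturation at 30 °C; 1 = growth at the plate median or of vehicle wells; lower values mean less growth of the strain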
Details: growth OD
[1] = S. cerevisiae deletion strains, locus YAL013W, strain DEP1, stronger effect = lower value
[2] = S. cerevisiae deletion strains, locus YBR229C, strain ROT2, stronger effect = lower value
[3] = S. cerevisiae deletion strains, locus YDL101C, strain DUN1, stronger effect = lower value
[4] = S. cerevisiae deletion strains, locus YDL134C, strain PPH21, stronger effect = lower value
[5] = S. cerevisiae deletion strains, locus YDR150W, strain NUM1, stronger effect = lower value
[6] = S. cerevisiae deletion strains, locus YEL061C, strain CIN8, stronger effect = lower value
[7] = S. cerevisiae deletion strains, locus YGR078C, strain PAC10, stronger effect = lower value
[8] = S. cerevisiae deletion strains, locus YHR030C, strain SLT2, stronger effect = lower value
[9] = S. cerevisiae deletion strains, locus YJR043C, strain POL32, stronger effect = lower value
[10] = S. cerevisiae deletion strains, locus YJR075W, strain HOC1, stronger effect = lower value
[11] = S. cerevisiae deletion strains, locus YKL190W, strain CNB1, stronger effect = lower value
[12] = S. cerevisiae deletion strains, locus YLR039C, strain RIC1, stronger effect = lower value
[13] = S. cerevisiae deletion strains, locus YLR262C, strain YPT6, stronger effect = lower value
[14] = S. cerevisiae deletion strains, locus YNL322C, strain KRE1, stronger effect = lower value
[15] = S. cerevisiae deletion strains, locus YOL006C, strain TOP1, stronger effect = lower value
[16] = S. cerevisiae deletion strains, locus YPL055C, strain LGE1, stronger effect = lower value
[17] = S. cerevisiae deletion strains, locus YPL241C, strain CIN2, stronger effect = lower value
[18] = S. cerevisiae strains, strain wild type, stronger effect = lower value

Measured: normalized growth

Cc1cc(O)c2c(c1)Cc1cccc(O)c1C2=O
inactive: [1] 0.978 | S. cerevisiae deletion strains, locus YBR021W, strain FUR4, stronger effect = lower value 1.09 | [2] 1.02 | S. cerevisiae deletion strains, locus YCL029C, strain bik1, stronger effect = lower value 1.01 | S. cerevisiae deletion strains, locus YDL035C, strain GPR1, stronger effect = lower value 0.978 | S. cerevisiae deletion strains, locus YDL074C, strain BRE1, stronger effect = lower value 0.832 | [3] 0.951 | [4] 0.992 | S. cerevisiae deletion strains, locus YDL185W, strain tfp1, stronger effect = lower value 1 | S. cerevisiae deletion strains, locus YDL192W, strain arf1, stronger effect = lower value 1.02 | S. cerevisiae deletion strains, locus YDR101C, strain arx1, stronger effect = lower value 1.01 | [5] 1.02 | S. cerevisiae deletion strains, locus YDR162C, strain NBP2, stronger effect = lower value 0.905 | S. cerevisiae deletion strains, locus YDR318W, strain mcm21, stronger effect = lower value 0.982 | S. cerevisiae deletion strains, locus YDR388W, stronger effect = lower value 0.998 | S. cerevisiae deletion strains, locus YDR502C, strain sam2, stronger effect = lower value 1 | S. cerevisiae deletion strains, locus YER110C, stronger effect = lower value 1.01 | S. cerevisiae deletion strains, locus YER155C, strain BEM2, stronger effect = lower value 1.02 | S. cerevisiae deletion strains, locus YER167W, strain BCK2, stronger effect = lower value 0.941 | S. cerevisiae deletion strains, locus YGL078C, strain dbp3, stronger effect = lower value 1.02 | S. cerevisiae deletion strains, locus YGL086W, strain mad1, stronger effect = lower value 0.979 | S. cerevisiae deletion strains, locus YGL248W, strain PDE1, stronger effect = lower value 0.958 | [7] 0.979 | S. cerevisiae deletion strains, locus YGR135W, strain pre9, stronger effect = lower value 1.02 | S. cerevisiae deletion strains, locus YGR252W, strain gcn5, stronger effect = lower value 0.914 | [8] 0.96 and 1.05 | S. cerevisiae deletion strains, locus YHR079C, strain IRE1 (second series), stronger effect = lower value 1.02 | S. cerevisiae deletion strains, locus YHR079C, strain IRE1, stronger effect = lower value 1.04 | S. cerevisiae deletion strains, locus YHR094C, strain hxt1, stronger effect = lower value 1.01 | S. cerevisiae deletion strains, locus YHR129C, strain ARP1, stronger effect = lower value 0.926 | S. cerevisiae deletion strains, locus YHR200W, strain rpn10, stronger effect = lower value 1.05 | S. cerevisiae deletion strains, locus YIL073C, strain SPO22, stronger effect = lower value 0.898 | S. cerevisiae deletion strains, locus YIL125W, strain kgd1, stronger effect = lower value 0.998 | S. cerevisiae deletion strains, locus YJL134W, strain LCB3, stronger effect = lower value 1.01 | S. cerevisiae deletion strains, locus YJL168C, strain set2, stronger effect = lower value 1 | [9] 1.01 | S. cerevisiae deletion strains, locus YJR066W, strain TOR1, stronger effect = lower value 0.938 | [10] 0.971 | S. cerevisiae deletion strains, locus YKL009W, strain mrt4, stronger effect = lower value 1.05 | S. cerevisiae deletion strains, locus YKL068W, stronger effect = lower value 1.02 | S. cerevisiae deletion strains, locus YKL085W, strain MDH1 (second series), stronger effect = lower value 1.03 | S. cerevisiae deletion strains, locus YKL085W, strain MDH1, stronger effect = lower value 1.03 | [11] 0.995 | S. cerevisiae deletion strains, locus YLR058C, strain SHM2, stronger effect = lower value 0.922 | S. cerevisiae deletion strains, locus YLR102C, strain apc9, stronger effect = lower value 1.05 | S. cerevisiae deletion strains, locus YLR113W, strain HOG1, stronger effect = lower value 1.05 | S. cerevisiae deletion strains, locus YLR268W, strain sec22, stronger effect = lower value 0.93 | S. cerevisiae deletion strains, locus YLR330W, strain CHS5, stronger effect = lower value 0.957 | S. cerevisiae deletion strains, locus YLR342W, strain FKS1 (second series), stronger effect = lower value 0.918 | S. cerevisiae deletion strains, locus YLR371W, strain rom2, stronger effect = lower value 1.02 | S. cerevisiae deletion strains, locus YLR418C, strain cdc73, stronger effect = lower value 0.902 | S. cerevisiae deletion strains, locus YML016C, strain PPZ1, stronger effect = lower value 0.999 | S. cerevisiae deletion strains, locus YML032C, strain rad52, stronger effect = lower value 0.906 | S. cerevisiae deletion strains, locus YML124C, strain tub3, stronger effect = lower value 1.03 | S. cerevisiae deletion strains, locus YMR078C, strain ctf18, stronger effect = lower value 0.974 | S. cerevisiae deletion strains, locus YMR223W, strain ubp8, stronger effect = lower value 1.06 | S. cerevisiae deletion strains, locus YMR307W, strain GAS1, stronger effect = lower value 0.874 | S. cerevisiae deletion strains, locus YNL067W, strain RPL9B, stronger effect = lower value 0.932 | S. cerevisiae deletion strains, locus YNL183C, strain NPR1, stronger effect = lower value 0.967 | S. cerevisiae deletion strains, locus YNL233W, strain BNI4, stronger effect = lower value 0.946 | S. cerevisiae deletion strains, locus YNL250W, strain rad50, stronger effect = lower value 0.962 | S. cerevisiae deletion strains, locus YNL271C, strain bni1, stronger effect = lower value 1.01 | S. cerevisiae deletion strains, locus YNL298W, strain CLA4, stronger effect = lower value 0.999 | S. cerevisiae deletion strains, locus YNL307C, strain MCK1, stronger effect = lower value 1 | [14] 0.987 | S. cerevisiae deletion strains, locus YNR052C, strain pop2, stronger effect = lower value 0.949 | S. cerevisiae deletion strains, locus YOL012C, strain htz1 0.675 | S. cerevisiae deletion strains, locus YOL147C, strain pex11, stronger effect = lower value 1.05 | S. cerevisiae deletion strains, locus YOR061W, strain CKA2, stronger effect = lower value 0.995 | S. cerevisiae deletion strains, locus YOR069W, strain VPS5, stronger effect = lower value 0.951 | S. cerevisiae deletion strains, locus YOR136W, strain idh2, stronger effect = lower value 1 | S. cerevisiae deletion strains, locus YOR144C, strain elg1, stronger effect = lower value 1.06 | S. cerevisiae deletion strains, locus YOR184W, strain ser1, stronger effect = lower value 0.984 | S. cerevisiae deletion strains, locus YOR231W, strain MKK1, stronger effect = lower value 1.07 | S. cerevisiae deletion strains, locus YOR316C, strain cot1, stronger effect = lower value 1.06 | [17] 0.982 | S. cerevisiae deletion strains, locus YPL256C, strain CLN2, stronger effect = lower value 1.09 | S. cerevisiae deletion strains, locus YPR119W, strain clb2, stronger effect = lower value 1.05 | S. cerevisiae deletion strains, locus YPR141C, strain kar3, stronger effect = lower value 1.02 | S. cerevisiae deletion strains, locus YPR163C, strain tif3, stronger effect = lower value 0.982 | S. cerevisiae deletion strains, locus YPR167C, strain met16, stronger effect = lower value 1.06 | S. cerevisiae deletion strains, strain wtn01, stronger effect = lower value 0.997
0.573 (active) and 1.05 (inactive): S. cerevisiae deletion strains, locus YJL095W, strain BCK1, stronger effect = lower value
active: [6] 0.848 | S. cerevisiae deletion strains, locus YGR229C, strain SMI1, stronger effect = lower value 0.677 | S. cerevisiae deletion strains, locus YIL066C, strain RNR3, stronger effect = lower value 0.717 | S. cerevisiae deletion strains, locus YIR030C, strain dcg1, stronger effect = lower value 1.1 [resistant] | S. cerevisiae deletion strains, locus YJL187C, strain SWE1 (second series), stronger effect = lower value 0.742 | S. cerevisiae deletion strains, locus YKR001C, strain vps1, stronger effect = lower value 0.865 | [12] 0.261 | [13] 0.517 | [15] 0.261 | [16] 0.753 | [18] 0.881

CC(C)(C)c1nccc(-c2nn(-c3ccc(F)cc3)ccc2=O)n1
inactive: [1] 0.991 | [2] 0.988 | S. cerevisiae deletion strains, locus YCL061C, strain MRC1, stronger effect = lower value 1.02 | [3] 1.03 | [4] 0.994 | [5] 0.9 | [6] 1.01 | [7] 1.01 | [8] 1.02 | S. cerevisiae deletion strains, locus YHR087W, strain rtc3, stronger effect = lower value 0.985 | S. cerevisiae deletion strains, locus YJL187C, strain SWE1, stronger effect = lower value 1.03 | [9] 1 | [10] 1.03 | [11] 1.01 | [12] 0.99 | S. cerevisiae deletion strains, locus YLR058C, strain SHM2 (second series), stronger effect = lower value 1 | S. cerevisiae deletion strains, locus YLR085C, strain ARP6, stronger effect = lower value 1.15 | [13] 0.974 | S. cerevisiae deletion strains, locus YML094W, strain GIM5, stronger effect = lower value 1 | S. cerevisiae deletion strains, locus YMR219W, strain ESC1, stronger effect = lower value 1 | S. cerevisiae deletion strains, locus YMR263W, strain SAP30, stronger effect = lower value 0.995 | S. cerevisiae deletion strains, locus YNL153C, strain GIM3, stronger effect = lower value 1.02 | S. cerevisiae deletion strains, locus YNL298W, strain CLA4 (second series), stronger effect = lower value 1.03 | [14] 1 | S. cerevisiae deletion strains, locus YNR030W, strain Alg12, stronger effect = lower value 0.999 | [15] 1.09 | [16] 0.949 | [17] 1.04 | S. cerevisiae deletion strains, locus YPR135W, strain CTF4, stronger effect = lower value 0.869 | [18] 0.99
